Experimental data published in PubChem BioAssay AID1159580 (chemical genetic matrix, 2015).
About 2,000 (36%) of roughly 5,500 compounds were called active. About 18% were inconclusive and are not listed. Rule as the data show it: active = normalized growth mostly below about 0.91 (no sharp cut-off); inconclusive = no clear call, values can overlap the other calls; inactive = mostly above about 0.92. Some of the results follow.

Assay: chemical genetic growth profiling, strain panel (AID 1159580);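 also: tested at 20 µM; growth read once vehicle control cultures reached saturation at 30 °C; 1 = growth at the plate median or of vehicle wells; lower values mean less growth of the strain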
Settings: growth OD

Measured: normalized growth

C[C@]12C=CC(=O)C=C1CCC1C3C[C@@H](O)[C@](O)(C(=O)CO)[C@@]3(C)C[C@H](O)[C@@]12F (some centres undefined)
inactive: S. cerevisiae deletion strains, locus YJR066W, strain TOR1, stronger effect = lower value 0.952 | S. cerevisiae deletion strains, locus YJR075W, strain HOC1, stronger effect = lower value 1.01 | S. cerevisiae deletion strains, locus YKL009W, strain mrt4, stronger effect = lower value 0.983 | S. cerevisiae deletion strains, locus YKL068W, stronger effect = lower value 0.992 | S. cerevisiae deletion strains, locus YKL085W, strain MDH1 (second series), stronger effect = lower value 0.983 | S. cerevisiae deletion strains, locus YKL085W, strain MDH1, stronger effect = lower value 0.983 | S. cerevisiae deletion strains, locus YKL160W, strain elf1, stronger effect = lower value 0.957 | S. cerevisiae deletion strains, locus YKL190W, strain CNB1, stronger effect = lower value 1 | S. cerevisiae deletion strains, locus YKR001C, strain vps1, stronger effect = lower value 0.944 | S. cerevisiae deletion strains, locus YKR026C, strain gcn3, stronger effect = lower value 0.985 | S. cerevisiae deletion strains, locus YKR091W, strain srl3, stronger effect = lower value 0.985 | S. cerevisiae deletion strains, locus YLL001W, strain dnm1, stronger effect = lower value 1.01 | S. cerevisiae deletion strains, locus YLL026W, stronger effect = lower value 0.964 | S. cerevisiae deletion strains, locus YLL041C, strain sdh2, stronger effect = lower value 0.985 | S. cerevisiae deletion strains, locus YLR027C, strain aat2, stronger effect = lower value 0.998 | S. cerevisiae deletion strains, locus YLR039C, strain RIC1, stronger effect = lower value 1.01 | S. cerevisiae deletion strains, locus YLR058C, strain SHM2, stronger effect = lower value 1.01 | S. cerevisiae deletion strains, locus YLR102C, strain apc9, stronger effect = lower value 0.981 | S. cerevisiae deletion strains, locus YLR113W, strain HOG1, stronger effect = lower value 1.01 | S. cerevisiae deletion strains, locus YLR221C, strain rsa3, stronger effect = lower value 1.01 | S. cerevisiae deletion strains, locus YLR258W, strain gsy2, stronger effect = lower value 0.983 | S. cerevisiae deletion strains, locus YLR262C, strain YPT6 (second series), stronger effect = lower value 0.996 | S. cerevisiae deletion strains, locus YLR262C, strain YPT6, stronger effect = lower value 1.02 | S. cerevisiae deletion strains, locus YLR268W, strain sec22, stronger effect = lower value 0.953 | S. cerevisiae deletion strains, locus YLR320W, strain mms22, stronger effect = lower value 0.98 | S. cerevisiae deletion strains, locus YLR330W, strain CHS5, stronger effect = lower value 1.01 | S. cerevisiae deletion strains, locus YLR342W, strain FKS1 (second series), stronger effect = lower value 1 | S. cerevisiae deletion strains, locus YLR342W, strain FKS1, stronger effect = lower value 0.982 | S. cerevisiae deletion strains, locus YLR357W, strain rsc2, stronger effect = lower value 0.941 | S. cerevisiae deletion strains, locus YLR370C, strain arc18, stronger effect = lower value 0.991 | S. cerevisiae deletion strains, locus YLR371W, strain rom2, stronger effect = lower value 0.987 | S. cerevisiae deletion strains, locus YLR384C, strain iki3, stronger effect = lower value 0.993 | S. cerevisiae deletion strains, locus YLR418C, strain cdc73, stronger effect = lower value 0.968 | S. cerevisiae deletion strains, locus YML016C, strain PPZ1, stronger effect = lower value 1.01 | S. cerevisiae deletion strains, locus YML032C, strain rad52, stronger effect = lower value 0.974 | S. cerevisiae deletion strains, locus YML120C, strain ndi1, stronger effect = lower value 0.99 | S. cerevisiae deletion strains, locus YML124C, strain tub3, stronger effect = lower value 0.981 | S. cerevisiae deletion strains, locus YMR058W, strain fet3, stronger effect = lower value 1.04 | S. cerevisiae deletion strains, locus YMR078C, strain ctf18, stronger effect = lower value 0.989 | S. cerevisiae deletion strains, locus YMR125W, strain sto1, stronger effect = lower value 0.942 | S. cerevisiae deletion strains, locus YMR129W, stronger effect = lower value 0.988 | S. cerevisiae deletion strains, locus YMR205C, strain PFK2, stronger effect = lower value 0.958 | S. cerevisiae deletion strains, locus YMR223W, strain ubp8, stronger effect = lower value 0.991 | S. cerevisiae deletion strains, locus YMR231W, strain pep5, stronger effect = lower value 0.989 | S. cerevisiae deletion strains, locus YMR263W, strain SAP30, stronger effect = lower value 1.01 | S. cerevisiae deletion strains, locus YMR307W, strain GAS1, stronger effect = lower value 0.991 | S. cerevisiae deletion strains, locus YNL067W, strain RPL9B, stronger effect = lower value 1.01 | S. cerevisiae deletion strains, locus YNL071W, strain lat1, stronger effect = lower value 0.983 | S. cerevisiae deletion strains, locus YNL183C, strain NPR1, stronger effect = lower value 0.961 | S. cerevisiae deletion strains, locus YNL209W, strain ssb2, stronger effect = lower value 0.978 | S. cerevisiae deletion strains, locus YNL233W, strain BNI4, stronger effect = lower value 1.01 | S. cerevisiae deletion strains, locus YNL248C, strain rpa49, stronger effect = lower value 0.925 | S. cerevisiae deletion strains, locus YNL250W, strain rad50, stronger effect = lower value 0.985 | S. cerevisiae deletion strains, locus YNL271C, strain bni1, stronger effect = lower value 0.971 | S. cerevisiae deletion strains, locus YNL298W, strain CLA4, stronger effect = lower value 0.98 | S. cerevisiae deletion strains, locus YNL307C, strain MCK1, stronger effect = lower value 0.975 | S. cerevisiae deletion strains, locus YNL322C, strain KRE1 (second series), stronger effect = lower value 0.944 | S. cerevisiae deletion strains, locus YNR049C, strain mso1, stronger effect = lower value 0.985 | S. cerevisiae deletion strains, locus YNR052C, strain pop2, stronger effect = lower value 0.988 | S. cerevisiae deletion strains, locus YOL006C, strain TOP1, stronger effect = lower value 1.06 | S. cerevisiae deletion strains, locus YOL012C, strain htz1 1.1 | S. cerevisiae deletion strains, locus YOL147C, strain pex11, stronger effect = lower value 0.975 | S. cerevisiae deletion strains, locus YOR001W, strain rrp6, stronger effect = lower value 1.02 | S. cerevisiae deletion strains, locus YOR061W, strain CKA2, stronger effect = lower value 1.01 | S. cerevisiae deletion strains, locus YOR069W, strain VPS5, stronger effect = lower value 1.01 | S. cerevisiae deletion strains, locus YOR070C, strain gyp1, stronger effect = lower value 0.979 | S. cerevisiae deletion strains, locus YOR080W, strain dia2, stronger effect = lower value 0.987 | S. cerevisiae deletion strains, locus YOR083W, strain WHI5, stronger effect = lower value 0.901 | S. cerevisiae deletion strains, locus YOR106W, strain vam3, stronger effect = lower value 0.924 | S. cerevisiae deletion strains, locus YOR136W, strain idh2, stronger effect = lower value 0.986 | S. cerevisiae deletion strains, locus YOR144C, strain elg1, stronger effect = lower value 0.985 | S. cerevisiae deletion strains, locus YOR184W, strain ser1, stronger effect = lower value 0.974 | S. cerevisiae deletion strains, locus YOR231W, strain MKK1, stronger effect = lower value 0.983 | S. cerevisiae deletion strains, locus YOR265W, strain rbl2, stronger effect = lower value 0.969 | S. cerevisiae deletion strains, locus YOR270C, strain vph1, stronger effect = lower value 0.988 | S. cerevisiae deletion strains, locus YOR290C, strain snf2, stronger effect = lower value 0.962 | S. cerevisiae deletion strains, locus YOR316C, strain cot1, stronger effect = lower value 0.991 | S. cerevisiae deletion strains, locus YPL051W, strain arl3, stronger effect = lower value 0.967 | S. cerevisiae deletion strains, locus YPL078C, strain atp4, stronger effect = lower value 0.961 | S. cerevisiae deletion strains, locus YPL106C, strain sse1, stronger effect = lower value 0.976 | S. cerevisiae deletion strains, locus YPL240C, strain hsp82, stronger effect = lower value 0.986 | S. cerevisiae deletion strains, locus YPL241C, strain CIN2, stronger effect = lower value 1.01 | S. cerevisiae deletion strains, locus YPL256C, strain CLN2, stronger effect = lower value 0.973 | S. cerevisiae deletion strains, locus YPR119W, strain clb2, stronger effect = lower value 0.99 | S. cerevisiae deletion strains, locus YPR141C, strain kar3, stronger effect = lower value 0.993 | S. cerevisiae deletion strains, locus YPR163C, strain tif3, stronger effect = lower value 0.973 | S. cerevisiae deletion strains, locus YPR167C, strain met16, stronger effect = lower value 0.979 | S. cerevisiae deletion strains, strain wtn01, stronger effect = lower value 0.969 | S. cerevisiae strains, strain wild type, stronger effect = lower value 1.01
